Our source for the growth values is PubChem BioAssay (NCI).

This is part of a sample that, as a whole, favours compounds with a hit. Of some 83,000 tested, about 20% had one in any assay.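 Compound tested at a single concentration for 48 hours in 96-well plates; a percent growth value below 10 was scored as active.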 A number with no mark means an inactive call. Active and inactive are the calls of the source.

Among the test systems are SK-MEL-2 melanoma; EKVX NSCLC; SN12C renal; UO-31 renal; TK-10 renal; ACHN renal; CAKI-1 renal; A498 renal; CCRF-CEM leukemia; MOLT-4 leukemia; RPMI-8226 leukemia; OVCAR-8 ovarian; OVCAR-5 ovarian; OVCAR-4 ovarian; SK-OV-3 ovarian; IGROV1 ovarian; OVCAR-3 ovarian; HS 578T breast; NCI/ADR-RES ovarian.
Common to all, as to assay: NCI-60 one-dose screen, 48 h (100 = growth as untreated, 0 = no growth, -100 = all killed)
Holding throughout (details): 10 µM unless noted

On to `COc1cccc(-c2nc3sccn3c2-c2ccnc(NCCNS(=O)(=O)c3ccc(C(F)(F)F)cc3)c2)c1`, for which the growth in the test on SK-MEL-2 melanoma was 47.5%; in the test on EKVX NSCLC, 40.4%; in the test with SN12C renal, 40.7%; with UO-31 renal it was -23.8% (active); in the test with TK-10 renal, 49.2%; with ACHN renal, -60.2% (active). The growth with CAKI-1 renal was 34.5%; in the test with A498 renal, 18.9%; with CCRF-CEM leukemia, 22.6%; in the test on MOLT-4 leukemia, 13.7%; with RPMI-8226 leukemia it was 3.52% (active); with OVCAR-8 ovarian, 27.1%. The growth in the test with OVCAR-5 ovarian is 88%; in the test with OVCAR-4 ovarian, 16.3%; in the test on SK-OV-3 ovarian, 40.5%; in the test on IGROV1 ovarian it was 45.2%; in the test with OVCAR-3 ovarian it was 40.7%; in the test with HS 578T breast it was 30.5%. The growth in the test with NCI/ADR-RES ovarian is 19.9%.
As to `O=c1ccn2nc3ccccc3c2[nH]1`, the growth was 108% with SK-MEL-2 melanoma; 63.6% in the test with EKVX NSCLC; 84.8% with SN12C renal; 76.6% with UO-31 renal; 121% in the test on TK-10 renal; 91.1% with ACHN renal. Also, the growth with CAKI-1 renal is 89.4%; in the test with A498 renal, 125%; in the test with CCRF-CEM leukemia it was 118%; in the test on MOLT-4 leukemia, 108%; with RPMI-8226 leukemia it was 101%; in the test on OVCAR-8 ovarian, 114%. Besides, the growth with OVCAR-5 ovarian was 79.2%; in the test on OVCAR-4 ovarian, 111%; in the test with SK-OV-3 ovarian it was 99.4%; with IGROV1 ovarian, 110%; in the test with OVCAR-3 ovarian, 117%; in the test with HS 578T breast it was 134%. Also, in the test with NCI/ADR-RES ovarian, the growth is 60.1%.
As for `O=C(N/N=C/C=C/c1ccc([N+](=O)[O-])o1)c1cc2ccccc2cc1O`, the growth in the test with SK-MEL-2 melanoma is -44.6% (active); with EKVX NSCLC it was -15.9% (active); in the test with SN12C renal it was -10.7% (active); in the test on UO-31 renal, -71.9% (active); in the test with TK-10 renal, 2.31% (active); with ACHN renal, -3% (active). In addition, the growth is 12.7% in the test with CAKI-1 renal; -82.4% (active) in the test on A498 renal; 5.15% (active) with CCRF-CEM leukemia; 4.89% (active) with MOLT-4 leukemia; -11.2% (active) in the test with RPMI-8226 leukemia; 0.564% (active) with OVCAR-8 ovarian. In addition, the growth was -1.58% (active) in the test with OVCAR-5 ovarian; -100% (active) in the test on OVCAR-4 ovarian; -13.5% (active) in the test with SK-OV-3 ovarian; -62.6% (active) in the test with IGROV1 ovarian; -54.8% (active) with OVCAR-3 ovarian; -4.48% (active) in the test on HS 578T breast. The growth in the test on NCI/ADR-RES ovarian is 0.815% (active).
As to `CSc1n(Cc2ccc3ccccc3c2)c(C)c[n+]1Cc1ccc2ccccc2c1`, the growth is -25.7% (active) in the test with SK-MEL-2 melanoma; 24.9% with EKVX NSCLC; -2.22% (active) in the test on SN12C renal; 72.4% in the test on UO-31 renal; -9.72% (active) in the test on TK-10 renal; 48% in the test with ACHN renal. Moreover, the growth in the test on CAKI-1 renal is -22.8% (active); with A498 renal, -32.3% (active); with CCRF-CEM leukemia, 1.28% (active); with MOLT-4 leukemia it was 2.39% (active); with RPMI-8226 leukemia, -38.3% (active); in the test with OVCAR-8 ovarian, -3.48% (active). The growth in the test on OVCAR-5 ovarian is 6.94% (active); with OVCAR-4 ovarian it was -7.94% (active); in the test on SK-OV-3 ovarian it was 5.34% (active); in the test on IGROV1 ovarian, -55.6% (active); in the test on OVCAR-3 ovarian it was -41.9% (active); with HS 578T breast, -23.3% (active). Besides, the growth in the test on NCI/ADR-RES ovarian was 78.4%.
Consider `COc1ccc(-c2[nH]c(=S)n(C(CC3(C)NCC(=O)N3n3c(-c4ccccc4)cc(C)nc3=S)c3ccc(OC)cc3)c(=O)c2Br)cc1` (stereo not drawn), for which the growth in the test with SK-MEL-2 melanoma is 73.5%; in the test with EKVX NSCLC it was 60.5%; with SN12C renal it was 65.5%; in the test with UO-31 renal it was 38.6%; in the test on TK-10 renal, 63.5%; in the test with ACHN renal, 67.5%. The growth is 31.4% in the test on CAKI-1 renal; -10.4% (active) in the test with A498 renal; 57.5% in the test on CCRF-CEM leukemia; 54.6% in the test on MOLT-4 leukemia; -7.13% (active) in the test with RPMI-8226 leukemia; 71.2% in the test on OVCAR-8 ovarian. In addition, the growth was 83.4% in the test on OVCAR-5 ovarian; 54.9% in the test on OVCAR-4 ovarian; 62.4% in the test on SK-OV-3 ovarian; 50.6% in the test on IGROV1 ovarian; 67.5% in the test on OVCAR-3 ovarian; 40.7% with HS 578T breast. The growth in the test with NCI/ADR-RES ovarian is 80.3%.
Consider `COc1cc(N2C(=O)c3nccnc3C2=O)cc(OC)c1OC`, for which the growth with SK-MEL-2 melanoma was 95.5%; in the test with EKVX NSCLC it was 104%; in the test with SN12C renal it was 94.1%; in the test on UO-31 renal it was 87.5%; in the test on TK-10 renal it was 100%; in the test with ACHN renal it was 112%. For the same compound, the growth was 97.3% in the test with CAKI-1 renal; 87.2% with A498 renal; 100% in the test with CCRF-CEM leukemia; 94.5% in the test with MOLT-4 leukemia; 97.6% in the test with RPMI-8226 leukemia; 104% with OVCAR-8 ovarian. The growth in the test on OVCAR-5 ovarian was 109%; with OVCAR-4 ovarian, 105%; with SK-OV-3 ovarian, 103%; in the test with IGROV1 ovarian, 98.2%; in the test with OVCAR-3 ovarian, 120%; in the test with HS 578T breast, 104%. Also, in the test on NCI/ADR-RES ovarian, the growth is 104%.
Regarding `Cc1cc(=O)[nH]c(N=Nc2c(O)[nH]c3ccccc23)n1`, the growth in the test on SK-MEL-2 melanoma was 103%; with EKVX NSCLC it was 111%; in the test on SN12C renal, 102%; with UO-31 renal it was 84.9%; in the test with TK-10 renal, 112%; in the test on ACHN renal, 101%. For the same compound, the growth is 96.1% in the test on CAKI-1 renal; 127% with A498 renal; 94.6% in the test with CCRF-CEM leukemia; 109% in the test on MOLT-4 leukemia; 105% in the test on RPMI-8226 leukemia; 104% in the test with OVCAR-8 ovarian. For the same compound, the growth with OVCAR-5 ovarian was 105%; in the test with OVCAR-4 ovarian, 118%; with SK-OV-3 ovarian it was 112%; with IGROV1 ovarian, 92.8%; in the test with OVCAR-3 ovarian it was 112%; in the test with HS 578T breast, 122%. Also, the growth with NCI/ADR-RES ovarian was 108%.
